Laboratory results reported in PubChem BioAssay (NCATS).
Inconclusive results are not listed. A call without a number means that no potency is given here. Calls of active or inactive are those of the source. Calls come from the whole dose curve; as a rule, active = well fitted cell-killing curve with a large enough effect; inconclusive = small, poorly fitted or top-dose-only effect, or effect the other way; inactive = no such curve, though single readings can be large or run the other way.

Legend:
[1] = Viability qHTS for spleen associated tyrosine kinase inhibitor (SYKi) naive MV4-11 cells (AID 1963823); conditions: MV4-11 AML viability, CellTiter-Glo luminescence, 72 h; series mostly up to 45 µM; note: nearly all actives have a fitted effect of over 40% in size
Method in brief: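 Read-out: CellTiter-Glo luminescence. Exposure: 72 hr, 37 C, 5% CO2, 95% humidity. Cells: MV4-11 without SYK inhibitor history, 500/well, qHTS format.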

[2] = Viability qHTS for spleen associated tyrosine kinase inhibitor (SYKi) drug resistant MV4-11 cells (AID 1963824); conditions: SYKi-resistant MV4-11 viability, CellTiter-Glo, 72 h; series mostly up to 45 µM; note: nearly all actives have a fitted effect of over 35% in size
Method in brief: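 CellTiter-Glo luminescence, read 10 min after reagent addition, reports viability after a 72 hr compound exposure. Cells are an MV4-11 line made resistant to SYK inhibition, seeded at 500 per well onto compound-containing plates.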
Potency is the fitted concentration of half-maximal effect.

With O=C(Nc1ccc(-c2ccc(Cl)c(Cl)c2)cc1)C1=C(O)c2ccccc2S(=O)(=O)N1 the Potency [1] was 20.6 µM (active) and the Potency [2] was 23.1 µM (active).
For CCCCC1CCN(CCCC(=O)c2ccccc2C)CC1, the Potency [1] was 16.4 µM (active) and the Potency [2] was 13 µM (active).
In the case of C=CC(C)(CC/C=C(\C)C(=O)OC)OC1OC(COC(=O)CC(C)(O)CC(=O)O)C(OC2OC(CO)C(O)C(O)C2O)C(O)C1O (stereo unspecified), the Potency [1] is reported as “inactive” and the Potency [2] is reported as “inactive”.
In the case of Cc1ccc(NS(=O)(=O)c2cc3c(cc2N[C@H](C)CO)NC(=O)CC3)cc1C, the Potency [1] is reported as 20.6 µM (active) and the Potency [2] is reported as 14.6 µM (active).
With NC(=O)NCCCC(NC(=O)Cc1ccccc1)C(=O)O (stereo unspecified) the Potency [1] was “inactive” and the Potency [2] was “inactive”.
In the case of C=C1C(=O)O[C@@H]2/C=C(/C)[C@@H](OC(C)=O)C/C=C(\C)C[C@@H](OC(=O)/C(=C/CO)CO)[C@@H]12, the Potency [1] is reported as 3.99 µM (active) and the Potency [2] is reported as 3.55 µM (active).
In the case of CCCc1cc(C)[nH]c(=O)c1CNC(=O)c1cc(-c2ccnc(N3CCN(C)CC3)c2)cc2c1cnn2C(C)C, the Potency [1] is reported as 14.8 µM (active) and the Potency [2] is reported as 11.8 µM (active).
With C=C1CC[C@@H](O)[C@]2(C)C[C@H]3OC(=O)C(=C)[C@H]3CC12 (stereo partly specified) the Potency [1] was 14.6 µM (active) and the Potency [2] was 6.51 µM (active).
For NC(=O)c1cccc2[nH]c(-c3ccc(C4CCCN4)cc3F)nc12 (stereo unspecified), the Potency [1] was 13 µM (active) and the Potency [2] was 16.4 µM (active).
For COc1ccc2c(c1)C(C(=O)N(Cc1ccc(N(C)C)cc1)c1ccc(C(C)C)cc1)CCC2 (stereo unspecified), the Potency [1] was 16.4 µM (active) and the Potency [2] was 14.6 µM (active).
In the case of COC(=O)c1c(C)cc(OC(=O)c2c(C)cc(OC)cc2OC)cc1O[C@@H]1O[C@H](CO)[C@@H](O)[C@H](O)[C@H]1O, the Potency [1] is reported as “inactive” and the Potency [2] is reported as “inactive”.
In the case of CCCCc1nc(C)c(CC(=S)N(C)C)c(=O)n1Cc1ccc(-c2ccccc2-c2nn[nH]n2)cc1, the Potency [1] is reported as “inactive” and the Potency [2] is reported as “inactive”.
With CCOC(=O)[C@@H](N)Cc1ccc(-c2cc(O[C@H](c3ccc(Cl)cc3-n3ccc(C)n3)C(F)(F)F)nc(N)n2)cc1 the Potency [1] was 8.33 µM (active) and the Potency [2] was 4.17 µM (active).
With CCC(C)(O)C(O)C(=O)OCc1ccc(O[C@@H]2O[C@H](CO)[C@@H](O)[C@H](O)[C@H]2O)cc1 (stereo partly specified) the Potency [1] was “inactive” and the Potency [2] was “inactive”.
In the case of C[C@]12CCC[C@](C)(C(=O)O)C1CCC13C=C(CO)C(CCC12)C3 (stereo partly specified), the Potency [1] is reported as “inactive” and the Potency [2] is reported as “inactive”.
With CC1(C(=O)O)CCCC2(C)C3=CCC4CC3(CCC12)CC4CO (stereo unspecified) the Potency [1] was “inactive” and the Potency [2] was “inactive”.
With CC1CCC2(C=O)C(CO)=CCCC2C1(C)CC(=O)O (stereo unspecified) the Potency [1] was “inactive” and the Potency [2] was “inactive”.
In the case of C=CC1(C)C=C2CCC3C(C)(C)C(O[C@@H]4O[C@@H](CO)[C@H](O)[C@H]4O)CCC3(C)C2CC1O[C@@H]1O[C@H](C)[C@H](O)[C@H](O)[C@H]1O (stereo partly specified), the Potency [1] is reported as “inactive” and the Potency [2] is reported as “inactive”.
With C=CCc1ccc(O[C@@H]2O[C@H](CO)[C@@H](O)[C@H](O)[C@H]2O)c(O[C@@H]2O[C@H](CO)[C@@H](O)[C@H](O)[C@H]2O)c1 the Potency [1] was “inactive” and the Potency [2] was “inactive”.
In the case of C=C1C(=O)O[C@@H]2C[C@@]3(C)CCCC(=C)[C@]3(O)C[C@H]12, the Potency [1] is reported as 5.8 µM (active) and the Potency [2] is reported as 2.59 µM (active).
In the case of COC(=O)C1=CO[C@@H](O[C@@H]2O[C@H](CO)[C@@H](O)[C@H](O)[C@H]2O)[C@@H]2[C@@H](C)[C@@H](O)C[C@H]12, the Potency [1] is reported as “inactive” and the Potency [2] is reported as “inactive”.
For COC1CC(=O)C23C(=O)NC(CC(C)C)C2C(C)C(C)=CC3/C=C(\C)CCC(O)C1O (stereo unspecified), the Potency [1] was 1.42 µM (active) and the Potency [2] was 1.78 µM (active).
With C[C@@H]1[C@H]2[C@H](O[C@@H]3O[C@H](CO)[C@@H](O)[C@H](O)[C@H]3O)OC=C(C(=O)O)[C@H]2C[C@@H]1O the Potency [1] was “inactive” and the Potency [2] was “inactive”.
For CC(=O)OC[C@]12[C@@H](OC(=O)c3ccoc3)C[C@@H]3[C@@H](OC(C)=O)[C@]1(OC3(C)C)[C@@](C)(O)C[C@H](OC(=O)c1ccoc1)[C@@H]2OC(=O)c1ccoc1, the Potency [1] was “inactive” and the Potency [2] was “inactive”.
With CC1=CC(=O)C2(OC3OC(C)C(O)C(OC(=O)/C=C/c4ccccc4)C3O)C=COC(OC3OC(CO)C(O)C(O)C3O)C12 (stereo unspecified) the Potency [1] was “inactive” and the Potency [2] was “inactive”.
With Cc1cn2cc(C(=O)N(C)CCO)cc(NC3CCOc4cccc(C)c43)c2n1 (stereo unspecified) the Potency [1] was “inactive” and the Potency [2] was “inactive”.
For C=C1CC2[C@@]3(C)C=CC(=O)C(C)(C)C3=C(O)C(=O)[C@@]2(C)C2(C(=O)OC)C(=O)C(C)OC(=O)[C@@]12C (stereo partly specified), the Potency [1] was 10 µM (active) and the Potency [2] was 10 µM (active).
In the case of C=CC(=O)N1CCC(C2CCNc3c(C(N)=O)c(-c4ccc(Oc5ccccc5)cc4)nn32)CC1 (stereo unspecified), the Potency [1] is reported as 7.42 µM (active) and the Potency [2] is reported as 11.8 µM (active).
